Measurements reported in PubChem BioAssay (Tox21).
Records with an inconclusive call do not appear. Values without a mark were called inactive. Calls follow the shape of the full dose curve.

Assay: qHTS assay to identify small molecule agonists of the AP-1 signaling pathway (AID 1159526)
Conditions: ME-180 (cervical carcinoma) AP-1-bla reporter, beta-lactamase FRET ratio, 5 h; series mostly up to 76.8 µM; activation: at the top concentration
% is scaled to controls: 0 for no effect and ±100 for the full control effect.

Compared with `Cc1ccc(NC=O)c(C)c1`, `O=Cc1ccc(Cl)c([N+](=O)[O-])c1` is higher in “activation” value: -1.62% for the first, 0.642% for the second.

Compared with `CC(CN=Cc1ccccc1O)N=Cc1ccccc1O` (centres undefined), `CC(=O)Nc1ccccc1O` is higher in “activation” value: -8.03% for the first, -2.7% for the second.

Going from `CCC(C)CCCC(C)(C)O` (centres undefined) to `C=CC(O)CCCCC` (centres undefined), the “activation” value falls from 1.7% to -4.64%.

Compared with `CCCCOC(=O)C(C)Oc1ccc(Oc2ccc(C(F)(F)F)cn2)cc1` (centres undefined), `CO[C@@H]1COCC[C@@H]1N[C@@H]1CC[C@@](C(=O)N2CCc3ncc(C(F)(F)F)cc3C2)(C(C)C)C1` is lower in “activation” value: 0.989% for the first, -4.46% for the second.

Going from `O=C(O)CNc1ccccc1` to `CNc1ccccc1`, the “activation” value falls from -0.104% to -1.7%.

Going from `O=C(Nc1ccccc1)c1cc([N+](=O)[O-])ccc1Cl` to `Cc1cc(N)n(-c2ccccc2)n1`, the “activation” value falls from -1.62% to -3.89%.

Going from `C=CC(C)CCC=C(C)C` (centres undefined) to `C=CCCC`, the “activation” value falls from 2.03% to -1.07%.

First: CCCCCCCCC(=O)OCC(C)OC(=O)CCCCCCCC (centres undefined)
Second: CCCCCCCCCCCCSC#N
The “activation” value of the first is higher: 8.74% for the first, -3.18% for the second.

Going from `Cc1cc(C)n(CO)n1` to `CC(C)Oc1ccccc1O`, the “activation” value rises from -0.363% to 0.615%.

Compared with `OCCCO`, `CCCCOC(=O)CC#N` is higher in “activation” value: 1.29% for the first, 12.2% for the second.

First: FC1(F)C(F)(F)C(F)(F)C2(F)C(F)(C1(F)F)C(F)(F)C(F)(F)C1(F)C(F)(F)C(F)(F)C(F)(F)C(F)(F)C12F (centres undefined)
Second: CC1(C)CC(=O)CC(C)(C)N1
The “activation” value of the first is lower: 3.32% for the first, 9.46% for the second.

Compared with `CCCCC(CC)COCCC#N` (centres undefined), `C=C(C)C(=O)OCCCCCCCCCCOC(=O)C(=C)C` is higher in “activation” value: -6.1% for the first, 0.631% for the second.

First: O=C1OC(=O)C2CC=CCC12 (centres undefined)
Second: Nc1cccc2c(=O)[nH][nH]c(=O)c12
The “activation” value of the first is higher: -0.853% for the first, -3.66% for the second.

Going from `CC(O)CN` (centres undefined) to `CC(O)C(C)O` (centres undefined), the “activation” value rises from -1.98% to -1.75%.

Compared with `COC(=O)C(C)(C)C`, `CCCN(C1CCN(C(=O)C2CCNCC2)CC1)[C@@H]1CCc2ccc(OC)cc2C1` is higher in “activation” value: -8% for the first, -0.29% for the second.

Compared with `NC(=O)c1ccccc1C(N)=O`, `O=C(OCCOCCOCCOC(=O)c1ccccc1)c1ccccc1` is lower in “activation” value: 12.7% for the first, -4.57% for the second.

Going from `CO[C@@H]1[C@@H](O[C@@H]2O[C@H](C)[C@@H](O[C@H]3C[C@@](C)(O)[C@@H](O)[C@H](C)O3)[C@H](N(C)C)[C@H]2O)[C@@H](CC=O)C[C@@H](C)[C@@H](O[C@@H]2CC[C@H](N(C)C)[C@@H](C)O2)/C=C/C=C/C[C@@H](C)OC(=O)C[C@H]1OC(C)=O` to `CC(=O)OCC(=O)[C@@]1(O)CC[C@H]2[C@@H]3CCC4=CC(=O)C=C[C@]4(C)[C@@]3(F)[C@@H](O)C[C@@]21C`, the “activation” value falls from 3.91% [at 35.3 µM] to 3.46% [at 35.3 µM].

Going from `CC1=C(C)C(=O)C(CCCCC#CCCCC#CCO)=C(C)C1=O` to `CCN(CCCCOC(=O)c1ccc(OC)c(OC)c1)C(C)Cc1ccc(OC)cc1` (centres undefined), the “activation” value falls from 3.09% [at 35.3 µM] to -1.35% [at 35.3 µM].

Compared with `C[C@H](CN1CCCC1)C(=O)c1ccc(C(F)(F)F)cc1`, `CC(C)(C(=O)O)c1ccc(C(O)CCCN2CCC(C(O)(c3ccccc3)c3ccccc3)CC2)cc1` (centres undefined) is lower in “activation” value: 0.0993% [at 35.3 µM] for the first, -0.0163% [at 35.3 µM] for the second.

In the case of `CC[C@H](NC(C)C)[C@H](O)c1ccc(O)c2[nH]c(=O)ccc12`, the “activation” value is reported as -5.52% [at 35.3 µM].
